Bioassay records deposited in PubChem by National Center for Advancing Translational Sciences (NCATS).
Pf Dd2 growth: blocks in vitro growth of P. falciparum Dd2. actives 4.3% (n = 120,000). Potency, µM (series often up to 28.9 µM), hits mostly inhibitors. P. falciparum Dd2 growth, SYBR Green, 72 h; active = well fitted inhibition curve with a large enough effect; also: nearly all actives have a fitted effect of over 65% in size
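Infected erythrocytes (Dd2, 0.3% parasitemia, 2.5% hematocrit final) are added to compound in RPMI-1640/Albumax II medium, grown 72 h at 37C in low oxygen, then lysed with saponin/Triton-X containing SYBR Green and read by fluorescence.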
Hits are given with their value; . = inactive; ! = not active in a repeat. The full list was thinned out, with hits kept by preference.

SMILES	Pf Dd2 growth
CNC(=O)CCC[C@H]1NC[C@@H]2CC1CN(Cc1ccccc1)C2	.
CCC(=O)N1Cc2ccccc2CC2(CCN(CC3CCNCC3)C2)C1 (stereo not drawn)	.
CC(C)c1nnc(C2CN(C(=O)COc3ccc(Cl)cc3)CC23CCOCC3)o1 (stereo not drawn)	.
CCOC(=O)c1cnc2c(ccc3ccccc32)c1Nc1ccc(OCC)cc1	.
CCOc1ccc(CCNC(=O)c2cc3c(=O)n(C)c4ccccc4c3s2)cc1OCC	.
Cc1nc2cc(S(=O)(=O)N3CCOCC3)ccc2n1CCNC(=O)C1CC1	.
CCOc1ccc(C(=O)N(C)C2CCc3nnc(C)n3CC2)cc1OCC (stereo not drawn)	.
Cn1nccc1C(=O)N1CCC2(CC1)CC(OCC1CC1)CCO2 (stereo not drawn)	.
COc1cc2c(cc1OCc1ccccc1)N([S+](=O)([O-])c1ccc3c(c1)CCO3)CC21CCN(C)CC1	3.55µM
Cc1nc(-c2c3n(c(=O)n(CC(=O)Nc4cccc(C(C)C)c4)c2=O)CCCCC3)no1	.
O=C(CSc1nc2c(oc3ccccc32)c(=O)n1Cc1ccco1)Nc1ccccc1	.
Cc1cccc(CNC(=O)c2ccc3c(c2)c(C)c(C)n3Cc2ccccc2)c1	.
CCc1ccc(NC(=O)Cn2c(N3CCN(c4ccccc4)CC3)nc(C)cc2=O)cc1	.
COC(=O)c1cccc(-c2nc(C3CC(=O)N(c4ccc(F)cc4)C3)no2)c1 (stereo not drawn)	.
COc1ccc2[nH]cc(CCNC(=O)C3(Cc4ccccc4)CCCCC(=O)N3)c2c1 (stereo not drawn)	2µM
Cc1nc(-c2ccc(N(C)C)cc2)cc([C@H]2CN3CC[C@H]2C[C@@H]3CNC(=O)c2ccccc2)n1	3.16µM
CC(=O)c1ccc(NC(=O)OC[C@H]2C[C@@H]3CCN2C[C@@H]3c2cc(-c3cccs3)nn2C)cc1	.
COc1cccc(S(=O)(=O)N2CC(n3cc(C(=O)NCc4ccccc4)nn3)C2)c1	.
CCOc1ccc(C(=O)NCC(c2ccc3c(c2)OCO3)N2CCN(c3ccc(F)cc3)CC2)cc1 (stereo not drawn)	11.2µM
O=C(OCc1ccccc1)N1CCC2(CC1)C(=NC1CCCC1)NC(=O)N2c1cc(F)cc(F)c1	.
CC(C)c1noc([C@@H]2C[C@@H](O)CN2Cc2ccc(S(C)(=O)=O)cc2)n1	.
Cc1ccc2nc(CO[C@H]3CN(Cc4ccc(C(F)(F)F)cc4)C[C@H]3F)[nH]c2c1	8.91µM
Cc1ccc(C(=O)N2CCC[C@H]2c2nc(-c3ccccc3)no2)cc1	.
O=C1NCN(Cc2ccc(Cl)cc2)C12CCN(Cc1ccccc1C(F)(F)F)CC2	.
Cc1ccc(-n2c(C3CCN(C(=O)c4cc(F)ccc4Cl)CC3)n[nH]c2=O)cc1	.
SMILES	Pf Dd2 growth
F[C@@H]1CN(Cc2ccc(C(F)(F)F)cc2)C[C@@H]1OCc1nc2ccccc2[nH]1	.
COc1ccc(CCN2C(=O)O[C@@H]3CN(C(=O)NCc4ccccc4)C[C@@H]32)cc1	.
CN(C(=O)c1ccccc1Cl)C1CCc2ccccc21 (stereo not drawn)	.
O=C(NCc1ccc(F)cc1)c1noc(-c2ccc(F)cc2)n1	.
Cc1nc(-c2ccccc2Br)cc([C@H]2CN3CC[C@H]2C[C@@H]3CNC(=O)c2ccc(C(C)(C)C)cc2)n1	3.16µM
O=C(Nc1ccnn1C1CCN(Cc2nccs2)CC1)c1ccc2c(c1)OCO2	.
O=C(Nc1ccc(Cl)c(-c2nc3ccccc3o2)c1)c1ccc(-c2cccc([N+](=O)[O-])c2)o1	.
COc1cccc(C2CNC(=O)c3nc(Cn4nc(C)c(C)c4C)[nH]c3C2)c1 (stereo not drawn)	10µM
COC(=O)c1ccc2nc(CO[C@H]3CN(Cc4cccc(C#N)c4)C[C@H]3F)[nH]c2c1	.
CC(C)NC(=O)C(NC(=O)c1ccc2c(c1)OCO2)C1CCN(C(=O)c2ccc(F)cc2)CC1 (stereo not drawn)	.
Cc1ccc(C2Cn3nnc(-c4noc(Cc5ccc(F)cc5)n4)c3CO2)cc1 (stereo not drawn)	.
CC1CCN(C(=O)[C@@H](C)C2CC[C@@]3(C)CC[C@H](NC(=O)c4cnccn4)[C@@H](C)[C@@H]3[C@H]2O)CC1 (stereo partly drawn)	.
CC(=O)N1CCc2c(sc(NC(=O)CSc3ccc(F)cc3)c2-c2nc3ccccc3s2)C1	.
O=C(c1c(OCC2CC2)cc(=O)n2c1CCCCC2)N1CCc2ccccc2C1	.
COCC(=O)N(C1CCOCC1)C1CCN(C(=O)c2cc(Cl)ccc2F)CC1	.
COc1cccc(CNC(=O)[C@@H]2C[C@@H](O)CN2C2CCN(C(=O)c3ccc(OC)cc3OC)CC2)c1	.
COC(=O)c1c(NC(=O)COc2ccc(OC)cc2)sc2c1CCC(C)C2 (stereo not drawn)	.
O=C1[C@@H]2C[C@@H](CN2C2CCC2)Oc2ccccc2N1Cc1ccc(OC(F)(F)F)cc1	6.3µM
c1csc(-c2nc3ccncc3[nH]2)c1	18µM!
Cc1cn2nc(C(=O)Nc3ccc(Cl)cc3C)cc2c(N(C)Cc2ccccc2)n1	10µM
O=C(c1ccc2cccc(F)c2n1)N1CCOc2ccc(Cl)cc2C1	.
CN(CC1CCCO1)c1ccc(C(=O)N2CCC(N3CCOCC3)CC2)cn1 (stereo not drawn)	.
COC1C(=O)N(C2CCN(S(=O)(=O)c3c(C)noc3C)CC2)C12CCOCC2 (stereo not drawn)	.
Cc1ccc(CNC(=O)N2CCCN(C)c3ccccc32)cc1	.
